# Reference: the supplement of paper PMC8728848
# This excerpt belongs to a sample that is enriched for the strongest signals.
# B1: LlpA (Arthrobacter sp) (protein)
# chain: MGSSHHHHHHSSGLVPRGSHMTLHPETALRPGAAATSPNSRYRLLYQTDGNLVLYGPDGPLWDSGTNGHGAGACIMQADGNLVLYGPNDEYVWDTETDNNPGSRLVIQDDGNAVIYRPDGSPLWATETCQPPGSADSHVLQSGSTLTPTHGIRSANGLYGLLYQTDGNLVFYGPDGPLWDSGTNGRGAGACIMQPDGNLVLYGPHDEYVWDTETDNNPGSRLVIQDDGNAVIYRPDGNPTWVTGTH
# Legend:
# Assay in all cases: glycan array binding signal (z-score within array); higher = stronger binding
# Conditions in all cases: glycan notation: IUPAC condensed, linker removed
# [1] = target: GlcNAc(b1-3)Gal(b1-4)GlcNAc(b1-3)Gal(b1-4)GlcNAc
# Procedure, shortened: (§1)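 The Consortium for Functional Glycomics database supplied 3228 glycan arrays, of which those lacking an available protein sequence were dropped. The binding signal, a within-array Z-score, was averaged across arrays of the same protein sequence and across linkers. Negative scores can be read as non-binding.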
# [2] = target: GlcNAc(b1-3)Gal(b1-4)GlcNAc(b1-3)Gal(b1-4)GlcNAc(b1-2)Man(a1-3)[GlcNAc(b1-3)Gal(b1-4)GlcNAc(b1-3)Gal(b1-4)GlcNAc(b1-2)Man(a1-6)]Man(b1-4)GlcNAc(b1-4)[Fuc(a1-6)]GlcNAc
# Procedure, shortened: as §1
# [3] = target: GlcNAc(b1-3)Gal(b1-4)GlcNAc(b1-3)Gal(b1-4)GlcNAc(b1-3)Gal(b1-4)GlcNAc(b1-3)Gal(b1-4)GlcNAc(b1-2)Man(a1-3)[GlcNAc(b1-3)Gal(b1-4)GlcNAc(b1-3)Gal(b1-4)GlcNAc(b1-3)Gal(b1-4)GlcNAc(b1-3)Gal(b1-4)GlcNAc(b1-2)Man(a1-6)]Man(b1-4)GlcNAc(b1-4)[Fuc(a1-6)]GlcNAc
# Procedure, shortened: as §1
# [4] = target: GlcNAc(b1-3)Gal(b1-4)GlcNAc(b1-3)Gal(b1-4)GlcNAc(b1-3)Gal(b1-4)GlcNAc(b1-3)Gal(b1-4)GlcNAc(b1-2)[GlcNAc(b1-3)Gal(b1-4)GlcNAc(b1-3)Gal(b1-4)GlcNAc(b1-3)Gal(b1-4)GlcNAc(b1-3)Gal(b1-4)GlcNAc(b1-6)]Man(a1-6)[GlcNAc(b1-3)Gal(b1-4)GlcNAc(b1-3)Gal(b1-4)GlcNAc(b1-3)Gal(b1-4)GlcNAc(b1-3)Gal(b1-4)GlcNAc(b1-2)Man(a1-3)]Man(b1-4)GlcNAc(b1-4)[Fuc(a1-6)]GlcNAc
# Procedure, shortened: as §1
# [5] = target: GlcNAc(b1-3)Gal(b1-4)GlcNAc(b1-3)Gal(b1-4)GlcNAc(b1-3)GalNAc
# Procedure, shortened: as §1
# [6] = target: GlcNAc(b1-3)Gal(b1-4)GlcNAc(b1-6)[Gal(b1-3)]GalNAc
# Procedure, shortened: as §1
# [7] = target: GlcNAc(b1-3)Man
# Procedure, shortened: as §1
# [8] = target: GlcNAc(b1-4)GlcNAc(b1-4)GlcNAc(b1-4)GlcNAc(b1-4)GlcNAc
# Procedure, shortened: as §1
# [9] = target: Man(a1-2)Man(a1-6)[Man(a1-3)]Man(a1-6)[Man(a1-2)Man(a1-2)Man(a1-3)]Man(b1-4)GlcNAc(b1-4)GlcNAc
# Procedure, shortened: as §1
# [10] = target: MurNAc(b1-4)GlcNAc
# Procedure, shortened: as §1
# [11] = target: Neu5Ac(a2-3)Gal(b1-3)GalNAc(b1-4)[Neu5Ac(a2-8)Neu5Ac(a2-3)]Gal(b1-4)Glc
# Procedure, shortened: as §1
# [12] = target: Neu5Ac(a2-3)Gal(b1-3)GlcNAc(b1-2)Man(a1-3)[Neu5Ac(a2-3)Gal(b1-3)GlcNAc(b1-2)Man(a1-6)]Man(b1-4)GlcNAc(b1-4)GlcNAc
# Procedure, shortened: as §1
# [13] = target: Neu5Ac(a2-3)Gal(b1-3)GlcNAc(b1-6)GalNAc
# Procedure, shortened: as §1
# [14] = target: Neu5Ac(a2-3)Gal(b1-4)GlcNAc(b1-3)Gal(b1-3)GlcNAc
# Procedure, shortened: as §1
# [15] = target: Neu5Ac(a2-3)Gal(b1-4)[Fuc(a1-3)]GlcNAc(b1-3)GalNAc
# Procedure, shortened: as §1
# [16] = target: Neu5Ac(a2-3)[GalNAc(b1-4)]Gal(b1-4)Glc
# Procedure, shortened: as §1
# [17] = target: Neu5Ac(a2-6)Gal(b1-4)GlcNAc(b1-2)Man(a1-3)[Gal(b1-4)GlcNAc(b1-2)Man(a1-6)]Man(b1-4)GlcNAc(b1-4)GlcNAc
# Procedure, shortened: as §1
# [18] = target: Neu5Ac(a2-6)Gal(b1-4)GlcNAc(b1-2)Man(a1-3)[Neu5Ac(a2-6)Gal(b1-4)GlcNAc(b1-2)Man(a1-6)]Man(b1-4)GlcNAc(b1-4)[Fuc(a1-6)]GlcNAc
# Procedure, shortened: as §1
# [19] = target: Neu5Ac(a2-6)Gal(b1-4)GlcNAc(b1-2)Man(a1-6)Man(b1-4)GlcNAc(b1-4)GlcNAc
# Procedure, shortened: as §1
# [20] = target: Neu5Ac(a2-6)Gal(b1-4)GlcNAc(b1-3)Gal(b1-3)GlcNAc
# Procedure, shortened: as §1
# [21] = target: Neu5Ac(a2-6)Gal(b1-4)GlcNAc(b1-3)Gal(b1-4)GlcNAc(b1-3)Gal(b1-4)GlcNAc(b1-2)Man(a1-3)[Neu5Ac(a2-6)Gal(b1-4)GlcNAc(b1-3)Gal(b1-4)GlcNAc(b1-3)Gal(b1-4)GlcNAc(b1-2)Man(a1-6)]GalNAc
# Procedure, shortened: as §1
# [22] = target: Neu5Ac(a2-6)Gal(b1-4)GlcNAc(b1-3)Gal(b1-4)GlcNAc(b1-3)GalNAc
# Procedure, shortened: as §1
# [23] = target: Neu5Ac(a2-6)Gal(b1-4)GlcNAc(b1-3)Gal(b1-4)GlcNAc(b1-3)[Neu5Ac(a2-6)Gal(b1-4)GlcNAc(b1-3)Gal(b1-4)GlcNAc(b1-6)]GalNAc
# Procedure, shortened: as §1
# [24] = target: Neu5Ac(a2-8)Neu5Ac(a2-3)Gal(b1-3)GalNAc(b1-4)[Neu5Ac(a2-8)Neu5Ac(a2-3)]Gal(b1-4)Glc
# Procedure, shortened: as §1
# [25] = target: Neu5Ac(a2-8)Neu5Ac(a2-3)[Gal(b1-3)GalNAc(b1-4)]Gal(b1-4)Glc
# Procedure, shortened: as §1
# [26] = target: Neu5Ac9Ac(a2-6)Gal(b1-4)GlcNAc
# Procedure, shortened: as §1
# [27] = target: Neu5Gc(a2-6)Gal(b1-4)GlcNAc
# Procedure, shortened: as §1
# [28] = target: Neu5Gc(a2-8)Neu5Ac(a2-3)Gal(b1-4)GlcNAc
# Procedure, shortened: as §1
binder,measurement,setting,value
B1,glycan array binding signal (z-score),[1],-0.689
same,glycan array binding signal (z-score),[2],2.11
same,glycan array binding signal (z-score),[3],2.07
same,glycan array binding signal (z-score),[4],1.82
same,glycan array binding signal (z-score),[5],0.18
same,glycan array binding signal (z-score),[6],-0.319
same,glycan array binding signal (z-score),[7],1.02
same,glycan array binding signal (z-score),[8],0.068
same,glycan array binding signal (z-score),[9],0.31
same,glycan array binding signal (z-score),[10],-0.798
same,glycan array binding signal (z-score),[11],-0.752
same,glycan array binding signal (z-score),[12],-0.65
same,glycan array binding signal (z-score),[13],0.849
same,glycan array binding signal (z-score),[14],0.273
same,glycan array binding signal (z-score),[15],1.8
same,glycan array binding signal (z-score),[16],0.446
same,glycan array binding signal (z-score),[17],-0.376
same,glycan array binding signal (z-score),[18],2.31
same,glycan array binding signal (z-score),[19],0.4
same,glycan array binding signal (z-score),[20],-0.33
same,glycan array binding signal (z-score),[21],2.47
same,glycan array binding signal (z-score),[22],0.214
same,glycan array binding signal (z-score),[23],0.568
same,glycan array binding signal (z-score),[24],1.98
same,glycan array binding signal (z-score),[25],0.321
same,glycan array binding signal (z-score),[26],0.62
same,glycan array binding signal (z-score),[27],-0.005
same,glycan array binding signal (z-score),[28],-0.504
